These results are taken from PubChem BioAssay.

Active and inactive are the calls of the source.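 How the source made its calls, unless noted: active means compounds that lower viability of the colon cancer cells in the luminescence readout, with no numeric limit stated; inactive means the rest.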

The nature of assay [1]: Wnt pathway potentiators raising nuclear beta-catenin – imaging, WNT3A-conditioned medium, mouse C2C12, NPC library, primary screen (AID 1117326; in the data active means nuclear beta-catenin stimulation mostly above about 4.2%, no sharp cut-off; inactive means mostly below about 10%; further: reference of the scale not given here). The settings on record: stronger effect = higher value.
A short description of assay [2]: stimulators of insulin release from INS-1E, primary screen, cell-based, 5 mM glucose, NPC library (AID 1117329;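 active means compound raises insulin release from rat beta cells at 5 mM glucose, no numeric limit stated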; further: reference of the scale not given here). The note with it: rat INS-1E insulin secretion, at 10 µM, stronger effect = higher value.
The nature of assay [3]: growth inhibition of GSK3B-pretreated HCT116 cells – cell-based, CellTiter-Glo, 0.2 to 20 µM (AID 1117336;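 active means compounds lowering colon cancer cell viability after pretreatment blocking the GSK3B kinase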). The note with it: HCT116 viability after GSK3B inhibitor, at 20 µM, stronger effect = higher value.
A short description of assay [4]: inhibition of endothelial tube formation, primary screen, imaging, VEGF stimulated, CD31 staining, tube area, NPC library (AID 1117340;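 active means compound that reduces growth-factor-driven endothelial tube area in a mixed cell culture, no cutoff stated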). The settings on record: VEGF-stimulated ADSC/ECFC co-culture, at 10 µM, stronger effect = higher value.
Assay [5] is described as follows: GLP1 release stimulators, primary, NCI-H716, NPC library (AID 1117341;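 active means compound raises GLP1 secretion from the human gut endocrine cells, with no numeric limit stated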; further: reference of the scale not given here). The settings on record: NCI-H716 cells, at 10 µM, stronger effect = higher value.
Assay [6] can be described thus: HCT116 colon cancer cell growth inhibition, primary screen, CellTiter-Glo luminescence, NPC library (AID 1117342;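 active means compounds that lower survival of HCT116 colon cancer cells in the luminescence readout, no numeric limit stated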). The note with it: at 20 µM (top of the series). Background: ATP-based viability assays read luminescence as a measure of living cells.
Assay [7] can be described thus: reduced SW480 viability measured with CellTiter-Glo, NPC library, primary (AID 1117343). The note with it: CellTiter-Glo luminescence; at 20 µM (top of the series).
Assay [8] can be described thus: NPC library primary testing for decreased DLD-1 cell viability via CellTiter-Glo (AID 1117346;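 active means compounds that lower survival of DLD-1 colon cancer cells in the luminescence readout, no cutoff given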). The settings on record: DLD-1 viability, CellTiter-Glo luminescence; at 20 µM (top of the series).

As to `N[C@@H](Cc1cc(I)c(O)c(I)c1)C(=O)O`, the nuclear beta-catenin stimulation in assay [1] (at 10 µM) is 15% (inactive); in assay [1] (stimulation, at 2 µM), 3.2%. Also, the insulin secretion stimulation in assay [2] was -1% (inactive). Besides, the viability decrease in assay [3] was -3.6% (inactive). In addition, the tube area decrease in assay [4] was 26.5% (inactive). The GLP1 secretion stimulation in assay [5] was -3.4% (inactive). In addition, the inhibition of viability in assay [6] was 3.4% (inactive). Further, the viability decrease (inhibition) in assay [7] was 24.1% (inactive); in assay [8], -15.2% (inactive).

As for `CCOC(=O)COc1ccc2c(C)c(CCN(CC)CC)c(=O)oc2c1Cl`, the nuclear beta-catenin stimulation in assay [1] (at 10 µM) was -2.3% (inactive); in assay [1] (stimulation, at 2 µM) it was -0.4%. Besides, in assay [2], the insulin secretion stimulation was 0% (inactive). Besides, the viability decrease in assay [3] is -5% (inactive). Besides, the tube area decrease in assay [4] was 45.5% (active). Further, the GLP1 secretion stimulation in assay [5] was 2.5% (inactive). For the same compound, the inhibition of viability in assay [6] was 15.1% (inactive). Further, the values for the viability decrease (inhibition) in assay [7] and in assay [8] were 7.8% (inactive) and -17.9% (inactive), respectively.

For `O=Cc1ccccc1C=O`, the nuclear beta-catenin stimulation in assay [1] (at 10 µM) was -0.8% (inactive); in assay [1] (stimulation, at 2 µM), 0.2%. In assay [2], the insulin secretion stimulation is -0.6% (inactive). The viability decrease in assay [3] is 1.65% (inactive). Besides, the tube area decrease in assay [4] is 9.9% (inactive). Besides, the GLP1 secretion stimulation in assay [5] was 2.6% (inactive). For the same compound, the inhibition of viability in assay [6] is -1.7% (inactive). Moreover, the viability decrease (inhibition) in assay [7] was 12.2% (inactive); in assay [8], -1.7% (inactive).

With `CN[C@@H]1[C@H](O)[C@H](O[C@@H]2[C@H](O)[C@@H](O[C@H]3O[C@H]([C@@H](C)NC)CC[C@H]3N)[C@@H](N)C[C@H]2N)OC[C@]1(C)O`, the nuclear beta-catenin stimulation in assay [1] (at 10 µM) was -0.1% (inactive); in assay [1] (stimulation, at 2 µM), -0.4%. The insulin secretion stimulation in assay [2] was 1.1% (inactive). Further, the viability decrease in assay [3] was 7.9% (inactive). For the same compound, the tube area decrease in assay [4] is 0.9% (inactive). In addition, the GLP1 secretion stimulation in assay [5] is 2.8% (inactive). The inhibition of viability in assay [6] was 6.73% (inactive). Further, the figures for the viability decrease (inhibition) in assay [7] and in assay [8] were 29.9% (inactive) and -5.6% (inactive), respectively.

In the case of `O=C(O)Cc1ccc2c(c1)C(=O)c1ccccc1CO2`, the nuclear beta-catenin stimulation in assay [1] (at 10 µM) was 0.5% (inactive); in assay [1] (stimulation, at 2 µM) it was 0.6%. The insulin secretion stimulation in assay [2] was 0.2% (inactive). Besides, the viability decrease in assay [3] was -4.5% (inactive). Moreover, the tube area decrease in assay [4] is -16.2% (inactive). Besides, the GLP1 secretion stimulation in assay [5] was 1.7% (inactive). In assay [6], the inhibition of viability was -7.1% (inactive). The viability decrease (inhibition) in assay [7] is -5.2% (inactive); in assay [8], -10.1% (inactive).

In the case of `CC(C)(C)c1ccc2c(S(=O)(=O)O)c(C(C)(C)C)ccc2c1`, the nuclear beta-catenin stimulation in assay [1] (at 10 µM) was -2.9% (inactive); in assay [1] (stimulation, at 2 µM), -1.4%. Moreover, the insulin secretion stimulation in assay [2] is 0.3% (inactive). Besides, the viability decrease in assay [3] is -22% (inactive). Moreover, the tube area decrease in assay [4] is -2.7% (inactive). Besides, the GLP1 secretion stimulation in assay [5] was 1% (inactive). In addition, in assay [6], the inhibition of viability was -18.9% (inactive). The viability decrease (inhibition) in assay [7] was 9% (inactive); in assay [8] it was -14.4% (inactive).

In the case of `c1ccc(CNCCNCc2ccccc2)cc1`, the nuclear beta-catenin stimulation in assay [1] (at 10 µM) is 4% (inactive); in assay [1] (stimulation, at 2 µM) it was 4.4%. Also, the insulin secretion stimulation in assay [2] was 3.4% (inactive). Further, the viability decrease in assay [3] is -31.8% (inactive). The tube area decrease in assay [4] is -24% (inactive). Also, the GLP1 secretion stimulation in assay [5] is 2.1% (inactive). Also, the inhibition of viability in assay [6] was -6.83% (inactive). The figures for the viability decrease (inhibition) in assay [7] and in assay [8] were 20% (inactive) and -22.2% (inactive), respectively.

Consider `COC(=O)c1ccccc1C(=O)c1ccc(OCCN2CCCCC2)cc1`, for which the nuclear beta-catenin stimulation in assay [1] (at 10 µM) was 0.4% (inactive); in assay [1] (stimulation, at 2 µM), 0.7%. Besides, the insulin secretion stimulation in assay [2] was 0.95% (inactive). Moreover, the viability decrease in assay [3] was 26.9% (inactive). For the same compound, the tube area decrease in assay [4] is -5.8% (inactive). For the same compound, in assay [5], the GLP1 secretion stimulation was 3.5% (inactive). In addition, the inhibition of viability in assay [6] was 39.7% (inactive). Also, the values for the viability decrease (inhibition) in assay [7] and in assay [8] were 15.8% (inactive) and 39.7% (inactive), respectively.

For `COC(=O)c1cc(Cl)c(NC(C)=O)cc1OC`, the nuclear beta-catenin stimulation in assay [1] (at 10 µM) was 1.9% (inactive); in assay [1] (stimulation, at 2 µM) it was 0.7%. In addition, in assay [2], the insulin secretion stimulation was 0.95% (inactive). The viability decrease in assay [3] was -12.1% (inactive). Further, the tube area decrease in assay [4] is -7.7% (inactive). Also, in assay [5], the GLP1 secretion stimulation is 1.2% (inactive). Further, the inhibition of viability in assay [6] is -1.4% (inactive). In addition, the viability decrease (inhibition) in assay [7] is -23.1% (inactive); in assay [8] it was -11.9% (inactive).

For the compound `CO/N=C(/C(=O)N[C@@H]1C(=O)N2C(C(=O)[O-])=C(C[n+]3ccn4ncccc43)CS[C@H]12)c1nsc(N)n1`, the nuclear beta-catenin stimulation is 2% (inactive) in assay [1] (at 10 µM) and -1% in assay [1] (stimulation, at 2 µM). Also, in assay [2], the insulin secretion stimulation was 3.45% (inactive). The viability decrease in assay [3] is 16.4% (inactive). Further, in assay [4], the tube area decrease was -10.7% (inactive). Also, in assay [5], the GLP1 secretion stimulation is -1.2% (inactive). In addition, the inhibition of viability in assay [6] was -21.9% (inactive). Further, the figures for the viability decrease (inhibition) in assay [7] and in assay [8] were -3.8% (inactive) and -6.6% (inactive), respectively.

For `CN(C)[C@@H]1C(=O)C(C(=O)NCN2CCCC2)=C(O)[C@@]2(O)C(=O)C3=C(O)c4c(O)cccc4[C@@](C)(O)C3C[C@@H]12` (some centres undefined), the nuclear beta-catenin stimulation in assay [1] (at 10 µM) was 3.5% (inactive); in assay [1] (stimulation, at 2 µM), 3.1%. Moreover, the insulin secretion stimulation in assay [2] was 2.3% (inactive). Moreover, the viability decrease in assay [3] was -20.7% (inactive). Moreover, in assay [4], the tube area decrease was -7.9% (inactive). The GLP1 secretion stimulation in assay [5] is 25.3% (active). In addition, in assay [6], the inhibition of viability was 3.4% (inactive). Further, the viability decrease (inhibition) in assay [7] was -73.8% (inactive); in assay [8] it was 2.6% (inactive).

As for `CO[C@@]1(NC(=O)CSC[C@@H](N)C(=O)O)C(=O)N2C(C(=O)O)=C(CSc3nnnn3C)CS[C@@H]21`, the nuclear beta-catenin stimulation was 0.6% (inactive) in assay [1] (at 10 µM) and -1.7% in assay [1] (stimulation, at 2 µM). Moreover, the insulin secretion stimulation in assay [2] is 2.6% (inactive). Also, in assay [3], the viability decrease was 4.5% (inactive). The tube area decrease in assay [4] was -11.8% (inactive). Also, in assay [5], the GLP1 secretion stimulation is -0.5% (inactive). Further, the inhibition of viability in assay [6] is -0.6% (inactive). Further, the viability decrease (inhibition) in assay [7] is -15.3% (inactive); in assay [8] it was 3.1% (inactive).

As for `CCC(C(=O)OCCN1CCOC(c2ccccc2)C1C)c1ccccc1` (centres undefined), the nuclear beta-catenin stimulation in assay [1] (at 10 µM) is 1% (inactive); in assay [1] (stimulation, at 2 µM) it was 1.6%. In assay [2], the insulin secretion stimulation was 1.7% (inactive). The viability decrease in assay [3] is -40.8% (inactive). Moreover, the tube area decrease in assay [4] is 3.7% (inactive). Moreover, in assay [5], the GLP1 secretion stimulation is 5.9% (inactive). In assay [6], the inhibition of viability was 15.8% (inactive). In addition, the viability decrease (inhibition) in assay [7] was -0.4% (inactive); in assay [8] it was 22.2% (inactive).

Consider `CC(=O)Oc1ccc(C(=C2CCCCC2)c2ccc(OC(C)=O)cc2)cc1`, for which the nuclear beta-catenin stimulation in assay [1] (at 10 µM) is 0.2% (inactive); in assay [1] (stimulation, at 2 µM), 1.4%. For the same compound, the insulin secretion stimulation in assay [2] was -0.3% (inactive). In addition, the viability decrease in assay [3] is 109% (active). For the same compound, the tube area decrease in assay [4] was 4.9% (inactive). In addition, the GLP1 secretion stimulation in assay [5] is 7.4% (inactive). For the same compound, the inhibition of viability in assay [6] is 112% (active). Besides, the viability decrease (inhibition) was 130% (active) in assay [7] and 102% (active) in assay [8].

Consider `CC/C=C(\C(=O)N[C@@H]1C(=O)N2C(C(=O)OCOC(=O)C(C)(C)C)=C(COC(N)=O)CS[C@H]12)c1csc(N)n1`, for which the nuclear beta-catenin stimulation in assay [1] (at 10 µM) is -1% (inactive); in assay [1] (stimulation, at 2 µM), -0.1%. The insulin secretion stimulation in assay [2] is 1.85% (inactive). Further, in assay [3], the viability decrease is -5.5% (inactive). Also, the tube area decrease in assay [4] was -9.6% (inactive). Further, in assay [5], the GLP1 secretion stimulation was -0.1% (inactive). Besides, the inhibition of viability in assay [6] is -6.4% (inactive). Besides, the viability decrease (inhibition) was -3.4% (inactive) in assay [7] and -17.7% (inactive) in assay [8].

As to `CO[C@@H]1[C@@H](OC)[C@H](C)[C@@](O)(CC(=O)O)O[C@H]1[C@H](C)[C@H]1O[C@@]2(CC[C@@](C)([C@H]3CC[C@@](C)([C@@H]4O[C@@H]([C@H]5O[C@](C)(O)[C@H](C)C[C@@H]5C)C[C@@H]4OC4C[C@H](OC)[C@@H](OC)[C@H](C)O4)O3)O2)C[C@H](O)[C@H]1C` (some centres undefined), the nuclear beta-catenin stimulation was -1.1% (inactive) in assay [1] (at 10 µM) and 10.6% in assay [1] (stimulation, at 2 µM). Also, the insulin secretion stimulation in assay [2] was 5.4% (inactive). The viability decrease in assay [3] was 79.8% (active). The tube area decrease in assay [4] was 111% (active). For the same compound, in assay [5], the GLP1 secretion stimulation is 15% (inactive). Besides, the inhibition of viability in assay [6] was 66.7% (active). For the same compound, the viability decrease (inhibition) in assay [7] is 128% (active); in assay [8], 96.7% (active).
